From PubChem
Tgondii IFNg – T. gondii growth inhibition with IFN-gamma, primary screen, cell-based; 69,000 compounds, 3.8% hits; AID 1259416, 2018; Toxoplasma gondii growth in IFN-gamma-treated host cells; stronger effect = lower value; activity change, negative = inhibition, % (test concentration not listed); in the data active = activity change below about -70%, passing the limit was not always enough;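 also: host cells are HeLa cells infected with Toxoplasma gondii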
Active calls of the source: *; ! = not active in a repeat. This is one part of a sample in which hits are shown more often than they occur.

Cc1oc(C2CCN(C(=O)Nc3ccc(F)cc3F)CC2)nc1C(=O)N1CCCC1 was read as Tgondii IFNg -9.1.
Cc1ccc(CN2CCN(Cc3cnc(C)[nH]3)CC2=O)cc1 was read as Tgondii IFNg 0.6.
For COc1ccccc1CNc1nc(-c2nnc(-c3cccc(C)c3)o2)nc2ccccc12 the results were Tgondii IFNg -89.8*.
For O=C(Nc1ccc(Cl)cc1)c1csnn1 the results were Tgondii IFNg 27.9.
CC1=CC2=NC(=O)CC(C)(C(=O)NCCCc3ccc(F)cc3)N2C=C1 (configuration not stated) was read as Tgondii IFNg -15.0.
Screening c1ccc2c(Cc3c[nH]c4ccccc34)c[nH]c2c1 returned Tgondii IFNg 10.1.
`O=C(c1cnccn1)N1CCC2(CC1)CCN(c1ncc(F)cn1)C2` gave Tgondii IFNg 2.1.
CCn1c(CNC(=O)c2cn[nH]c2-c2ccc(OC)cc2)nc2ccccc21 was read as Tgondii IFNg 36.6.
Screening CC(C)(C)c1ccc(C(=O)N2CCCn3c2nc2ccccc2c3=O)cc1 returned Tgondii IFNg -40.1.
`Cc1cc(F)c(Nc2ncnc3cc(OCc4ccccc4)ccc23)cc1O` gave Tgondii IFNg -77.0*.
Screening COc1ccc2c(c1)CCC1C2CCC2(C)C(=O)CCC12 (configuration not stated) returned Tgondii IFNg -14.2.
For COc1ccc(-c2nc(N3CCN(c4cccc(C)c4)C(C)C3)c3ccccc3n2)cc1 (configuration not stated) the results were Tgondii IFNg 12.8.
Screening CCOC(=O)c1nn(CCc2ccc(OC)cc2)c2c1CN(C(=O)C1COc3ccccc3C1)CC2 (configuration not stated) returned Tgondii IFNg 4.3.
COc1ccccc1CC(=O)Nc1ccc(-c2nc(Cn3cccn3)c(C)o2)cc1 was read as Tgondii IFNg 2.4.
Screening Cc1cccc(Nc2nc(C(=O)NC3CCCCCC3)nc3ccccc23)c1 returned Tgondii IFNg -51.2.
For Cc1nonc1C1CCCN1Cc1ncccc1C(=O)O (configuration not stated) the results were Tgondii IFNg 2.8.
Screening COc1ccc(C(=O)c2sc(=S)n(-c3ccccc3)c2N)cc1 returned Tgondii IFNg 325.3.
Cc1ccc(C2c3[nH]c4ccccc4c3CCN2C(=O)COc2ccccc2)cc1 (configuration not stated) was read as Tgondii IFNg -116.9*.
For CC(C(=O)N1CCC(C(O)(c2ccccc2)c2ccccc2)CC1)n1ccnc1 (configuration not stated) the results were Tgondii IFNg -11.3.
`COc1cncc(C(=O)Nc2ccc(C)c(F)c2)c1` gave Tgondii IFNg -15.2.
`COc1cccc(/C=N/N=C/c2cccc(OC)c2)c1` gave Tgondii IFNg 11.0.
`CCCN1C(=O)CCc2cc(NS(=O)(=O)c3ccc(C(F)(F)F)cc3)ccc21` gave Tgondii IFNg -82.3*.
COc1ccccc1-c1cc(NC(=O)c2nnn(-c3ccc(Cl)cc3)c2C)n(C)n1 was read as Tgondii IFNg -78.0*.
O=C(O)C1CN(C(=O)CCCCc2ccccc2)CCN1 (configuration not stated) was read as Tgondii IFNg -1.4.
Screening Cc1nc(-c2cccc(F)c2)sc1CCNC(=O)c1ccc(Br)cc1 returned Tgondii IFNg -50.1.
`CCOc1cccc(C2c3[nH]c4ccccc4c3CCN2C(=O)CCc2ccccc2)c1` (configuration not stated) gave Tgondii IFNg inactive.
COc1ccc2[nH]c3c(c2c1)CCN(C(=O)c1ccc(C)cc1)C31C(=O)Nc2ccccc21 (configuration not stated) was read as Tgondii IFNg -97.2*.
Screening CCC(=O)NCc1cccc(-c2ccc(OC)cc2OC)c1 returned Tgondii IFNg -1.1.
For CC(C)c1cc(C(=O)NCc2nnc(-c3nccc4ccccc34)o2)no1 the results were Tgondii IFNg 219.3.
`Cc1cnn(Cc2nc(-c3ccc(NC(=O)c4ccccc4Cl)cc3)oc2C)c1` gave Tgondii IFNg -84.3*.
For Cn1nnc(-c2ccc(C(=O)N3CCCC(N4CCCC4=O)C3)cc2)n1 (configuration not stated) the results were Tgondii IFNg -11.1.
CCOc1ccc(C2c3[nH]c4ccccc4c3CCN2C(=O)c2cccc(F)c2)cc1 (configuration not stated) was read as Tgondii IFNg -112.8*.
`CCn1ncnc1CN1CCC(c2nn(C)c(=O)n2-c2ccccc2)CC1` gave Tgondii IFNg -74.4*.
For COCC#Cc1ccc2c(c1)O[C@@H](CN(C)C(=O)C1CCOCC1)[C@H](C)CN([C@@H](C)CO)S2(=O)=O the results were Tgondii IFNg -12.0.
CCc1ccc(CNC(=O)Cn2ncc3c(N4CCCCC4)ncnc32)cc1 was read as Tgondii IFNg 167.9.
For CCN1CCC2(CC1)OC(=O)C(C)=C2C(=O)NC1CCN(Cc2ccccc2)CC1 the results were Tgondii IFNg 30.1.
Cc1ccc(C(=O)Nc2ccc(-c3nc(Cn4nc(C)c(C)c4C)c(C)o3)cc2)cc1 was read as Tgondii IFNg -87.9*.
`COc1ccc(CN2CC[C@H]3OCC[C@@H](C(=O)N4CCCO4)[C@@H]3C2)cc1` gave Tgondii IFNg 4.9.
For CCCNc1nc(-c2nnc(-c3cccc(C)c3)o2)nc2ccccc12 the results were Tgondii IFNg -97.8*.
COc1ccc(C(C)=O)cc1CSc1nc2ccc(C(F)(F)F)cc2[nH]1 was read as Tgondii IFNg -51.6.
For COCCN1C(=O)CCc2cc(NS(=O)(=O)c3ccc(CC(C)C)cc3)ccc21 the results were Tgondii IFNg -78.8*.
CC1CC(N(C(=O)c2ccc3c(c2)OCO3)c2ccccc2)c2ccccc2N1 (configuration not stated) was read as Tgondii IFNg -96.2*.
c1ccc2sc(CCc3nc4ccccc4s3)nc2c1 was read as Tgondii IFNg 324.3.
Screening Cc1oc(C2CCN(S(=O)(=O)c3ccc(Cl)s3)CC2)nc1C(=O)N1CCCC1 returned Tgondii IFNg -62.7.
For CN(C)C(=O)COC[C@@]12COC[C@@H]1CN(Cc1cnn(C)c1)C2 the results were Tgondii IFNg -3.5.
COc1ccc(CN2CCc3nc(SCc4nc(-c5ccccc5)oc4C)[nH]c(=O)c3C2)cc1 was read as Tgondii IFNg -14.6.
`Cc1cccc(-c2nnc(-c3nc(N4CCCCC4C)c4ccccc4n3)o2)c1` (configuration not stated) gave Tgondii IFNg 27.4.
`Cn1cnnc1Sc1c([N+](=O)[O-])ncn1C` gave Tgondii IFNg -45.6.
